The values below come from the OligoGym collection.
Note: reference of the scale not given here.

One test has as its target SMYD3. Put plainly: pooled miR-30 sensor sort-seq; sequence = guide strand. Particulars: shRNA.
Consider TTTACCTACACAAACACGGAAC, for which the sensor-assay potency score (higher = more potent) was -0.662.
TAGCACTACAGTATTTGGCGAC registered a sensor-assay potency score (higher = more potent) of 0.0593.
Sequence TAGGCCAACACCAACTTCCTGC gave a sensor-assay potency score (higher = more potent) of 0.026.
The sequence TAATATTTGACTCCAGATCATA came in with a sensor-assay potency score (higher = more potent) of -1.27.
On the same count and under the same terms, the figure for TAGAATCAAATCTTCAATCAGG is -0.0994.
For the sequence TTGAACACAATCGAACAGTTGG, the sensor-assay potency score (higher = more potent) was determined as 0.615.
The same measure, in the same setting: for TTTGTTAATATTTGACTCCAGA the value was -0.278.
For TTCTTCTAAAAGTAGAATCAAA, the sensor-assay potency score (higher = more potent) is -1.27.
TTTTCTGACACTTAGCACTACA gave a sensor-assay potency score (higher = more potent) of -0.327.
Still for that read-out and setting: for TTTTTCTGACACTTAGCACTAC the value was -0.019; for TAGCATATCAGCATCCTTGTCC, 0.139.

The target of a further test is SNAP23. The test is described as above. Particulars: shRNA.
TATAACTGCAACTTAAATCAAA came in with a sensor-assay potency score (higher = more potent) of -0.858.
Take TTAGTTATGCTATTACATGGGC: the sensor-assay potency score (higher = more potent) is -0.215.
On the same count and under the same terms, for TTGAGTCAGGTTCTCTTCCATT the value was -1.05.
TTGGTGTCAGCCTTGTCTGTGA: the sensor-assay potency score (higher = more potent) turned out to be 0.24.
The same measure, in the same setting: the figure for TAATCTGGTGAGCTCTCTGTTG is -0.844; for TTATTTGTGGATTTTGAGCATC it is -0.871.
As to TTGGTTGCTGAAGCTGACCATT, the sensor-assay potency score (higher = more potent) is -0.861.
In turn, TTAGATACTACATTGCAAGGTG gave a sensor-assay potency score (higher = more potent) of 0.78.
Same read-out and setting: the figure for TTGTTCCTTTTGTTCATCCAGC is -0.861; for TAATGTATCCACCACTGGCTGC it is -0.654; for TTTTACTGAGGTAACAACCTCT it is 0.719.
In turn, TTCTTTGTTCTATTACATGGGC yielded a sensor-assay potency score (higher = more potent) of -0.51.

A further test concerns the target SNAPC2. Described as above. The conditions noted are these: shRNA.
Turning to AAGTGACATGAGCAGGTCGAGG, the sensor-assay potency score (higher = more potent) was -1.64.
Consider TGTAGATCTTCTCAAAGTCCAC, for which the sensor-assay potency score (higher = more potent) is -0.752.
Regarding TTTCAGTTCGCTGTGCTCGGCC, the sensor-assay potency score (higher = more potent) is -0.483.
Regarding TTCAGTGGAGGGACCAGCCGAC, the sensor-assay potency score (higher = more potent) is -0.383.
Same read-out and setting: for TAGATCTTCTCAAAGTCCACAG the value was -0.173.
On the same count and under the same terms, for AAGTACTTGTAGATCTTCTCAA the value was 0.257; for TATCTTCTCAGCCAGATCCGTC, -0.959.
Regarding AGTACTTGTAGATCTTCTCAAA, the sensor-assay potency score (higher = more potent) was -1.85.
On the same count and under the same terms, the figure for TTATCTTCTCAGCCAGATCCGT is -0.528.
Same read-out and setting: the figure for TCAGGGGACAGATCCCAGCTGC is -0.373; for TTCTCAGCCAGATCCGTCCAGA it is -0.94.
Turning to TCAGCTGCTGAGAGCTCGGGGC, the sensor-assay potency score (higher = more potent) is -1.02.

The next test addresses SNCG. The test is described as above. The conditions noted are these: shRNA.
Turning to TTGGATGCCACACCCTCCTGTT, the sensor-assay potency score (higher = more potent) is -1.09.
On the same count and under the same terms, for TACAACATTCTCCTTGGTCTTG the value was -0.826; for CTGTACAACATTCTCCTTGGTC, -1.03.
Turning to TGGTCTTTTCCACCGCACCCAC, the sensor-assay potency score (higher = more potent) was -1.77.
In turn, ACAACATTCTCCTTGGTCTTGG had a sensor-assay potency score (higher = more potent) of -0.611.
